{
  "source": "PubChem BioAssay (NCI)",
  "note": "Compounds without any hit were thinned out: in the full panel of roughly 83,000, 20% have a hit.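 Compound tested at a single concentration for 48 hours in 96-well plates; a percent growth value below 10 was scored as active.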 A number with no mark means an inactive call. Calls of active or inactive are those of the source.",
  "data": [
    {"tested_on": "NCI-H522 lung", "experiment": "NCI-60 one-dose screen, 48 h (100 = growth as untreated, 0 = no growth, -100 = all killed)", "settings": "10 µM unless noted", "values": [
      {"smiles": "COC(=O)C1=Nc2ccc(F)cc2/C1=C\\c1sc(Nc2ccc(O)cc2)nc1O", "growth": "47.4%"},
      {"smiles": "COc1ccc(OC)c(Nc2nnc(-c3ccc(Cl)cc3)o2)c1", "growth": "89.9%"},
      {"smiles": "O=C(OC[C@@H]1CO1)c1cccc2c(=O)c3ccccc3[nH]c12", "growth": "-49.9% (active)"},
      {"smiles": "CNC(=O)c1c(NC(=O)c2ccc(C(C)(C)C)cc2)sc2c(CN(C)C)c(O)ccc12", "growth": "75.9%"},
      {"smiles": "C=C1C(=O)O[C@H]2[C@H]1CC/C(COC(=O)c1cc3cc(F)ccc3[nH]1)=C\\CC[C@@]1(C)O[C@@H]21", "growth": "-68.9% (active)"},
      {"smiles": "COc1ccc2[nH]cc(-c3nc(-c4cn(C)c5ccncc45)cs3)c2c1", "growth": "65.4%"},
      {"smiles": "Brc1ccc(-c2cnc3nonc3n2)cc1", "growth": "66%"},
      {"smiles": "CC(C)CN1CC(C(=O)Nc2ccc3c(c2)-c2ccccc2C3)CC1=O", "note": "(stereo not given)", "growth": "51.3% [50 µM]"},
      {"smiles": "COc1cc2ncnc(Nc3ccc(F)c(Cl)c3)c2cc1OCC(=O)N1CCN(c2ccc(F)cc2)CC1", "growth": "72.2%"},
      {"smiles": "COc1ccc(-c2cn(-c3ccc(Cl)cc3)c(SCC(=O)c3ccc([N+](=O)[O-])cc3)n2)cc1", "growth": "70.7%"},
      {"smiles": "CCN(CC)S(=O)(=O)c1ccc(S(=O)(=O)N2CCC[C@@H](C(=O)N3CCN(C(=O)OC(C)(C)C)CC3)C2)cc1", "growth": "68.4%"},
      {"smiles": "O=C(c1ccc(Cl)cc1Cl)N1c2ccccc2Sc2ccccc21", "growth": "63.7%"},
      {"smiles": "COc1ccc(C2C3=C(COC3=O)N(CCO)c3cc4c(cc32)OCCO4)cc1OC", "note": "(stereo not given)", "growth": "-13.9% (active)"},
      {"smiles": "N#C/C(=C\\c1ccc(-c2ccc(Cl)cc2)o1)c1ccc(Cl)cc1", "growth": "81%"},
      {"smiles": "COc1ccc(C2CC(c3ccc(Nc4nc(Nc5ccc(F)cc5)nc(Nc5ccc(F)cc5)n4)cc3)=NN2C(C)=O)cc1", "note": "(stereo not given)", "growth": "83.1%"},
      {"smiles": "CCN(CC)CCOc1nc2c3ccc(Cl)cc3nn2c2ccccc12", "growth": "27.9%"},
      {"smiles": "COc1cc2c(cc1O)[C@@]1(C)[C@H](c3ccccc3Br)OC(=O)N1CC2", "growth": "75.5%"},
      {"smiles": "CC(C)(C)c1cc(C=Nc2cccc(C(F)(F)F)c2)c(O)c(C(C)(C)C)c1", "growth": "73.5%"},
      {"smiles": "CCCCCCNc1nc(NCCCCCC)c2[nH]c(NCCCCCC)nc2n1", "growth": "-42% (active)"},
      {"smiles": "COc1ccc(C2C(C#N)=C(N)Oc3c2sc2c(Br)cccc32)cc1", "note": "(stereo not given)", "growth": "-6.29% (active)"},
      {"smiles": "CC(/C=C1\\SC(=S)N(CC(=O)NC(Cc2c[nH]c3ccccc23)C(=O)O)C1=O)=C\\c1ccccc1", "note": "(stereo not given)", "growth": "93.3%"},
      {"smiles": "CCOC(=O)c1c(NC(=O)c2ccc(OC)cc2)sc2c(CN(C)C)c(O)ccc12", "growth": "75.1%"},
      {"smiles": "O=C(CCCCl)NNc1nccc(Nc2ccc(S(=O)(=O)Nc3ccncc3)cc2)n1", "growth": "99.7%"},
      {"smiles": "Nc1ncnc2c1c(-c1ccc(Oc3ccccc3)cc1)nn2CC1SSCC1O", "note": "(stereo not given)", "growth": "37.8%"},
      {"smiles": "COc1ccc(NC(=O)c2sc3nc(C)c(C(O)c4ccccc4)cc3c2N)cc1", "note": "(stereo not given)", "growth": "10.2%"},
      {"smiles": "COc1cccc(C(=O)OCC(O)C(=O)NC23CC4CC(CC(C4)C2)C3)c1", "note": "(stereo not given)", "growth": "86.1%"},
      {"smiles": "O=C(CBr)CN1C(=O)c2ccccc2C1=O", "growth": "101%"},
      {"smiles": "O=C(NCc1ccccc1O)c1cccc2ccccc12", "growth": "65.8%"},
      {"smiles": "CCn1cc(C(=O)NN=C2CCCCCC2)c(=O)c2ccc(C)nc21", "growth": "75.3%"},
      {"smiles": "Nc1c(C(=O)Nc2ccccn2)sc2nc3c(cc12)C(O)CCC3", "note": "(stereo not given)", "growth": "11.8%"},
      {"smiles": "COc1ccc(NC(=O)c2ccc(C(=O)Nc3ccc(OC)cc3OC)cc2)c(OC)c1", "growth": "76.4%"},
      {"smiles": "O=C(Nc1ncc(Cc2ccccc2Cl)s1)c1cccs1", "growth": "51.9%"},
      {"smiles": "COc1ccc2nc3ccccc3c(NCc3ccccc3)c2c1", "growth": "34.6%"},
      {"smiles": "Fc1ccc(COc2ccc(Nc3ncnc4sc5c(c34)CCCC5)cc2)cc1", "growth": "73%"},
      {"smiles": "COc1ccc(C2=Nc3c/c(=C\\c4c(O)[nH]c5cc(Cl)ccc45)ccc3=N2)cc1", "growth": "46%"},
      {"smiles": "N#Cc1c(N2CCOCC2)nc(=S)[nH]c1-c1ccccc1", "growth": "59.6%"},
      {"smiles": "O=C1CCC(C(=O)NN(c2ccccc2)c2ccccc2)N1", "note": "(stereo not given)", "growth": "96.5%"},
      {"smiles": "C/C(C=O)=C\\c1ccc2c(c1)OCO2", "growth": "99.9%"},
      {"smiles": "COc1cc2c(/C=C3\\C(=O)Nc4ccccc43)c(C(=O)O)[nH]c2cc1C", "growth": "93.5%"},
      {"smiles": "C/C(=N\\Nc1nc(C)cs1)c1cc2ccccc2o1", "growth": "66.3%"}
    ]}
  ]
}
